Compound activity as filed in PubChem.
Hits are enriched below; roughly 6.2% of the tested compounds scored in any of these assays.
VP16 counter: counter-screen for ROR gamma inhibitors: Gal4-VP16 reporter; Potency, µM (top dose mostly 53.6 µM), for inactives: top-dose activity, negative = inhibition, hits mostly inhibitors; hit rate 3.5% among 310,000; Drosophila S2 Gal4-VP16 UAS-luciferase, luminescence, 20 h; AID 2546;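 note: Gal4-VP16 expression switched on by copper sulfate through the metallothionein promoter; nearly all actives have a fitted effect of over 50% in size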
RORgamma inh: blocks mouse ROR gamma transcriptional activity. Potency, µM (titrated, usually from 53.6 µM), inactives show at the highest dose activity change, negative = inhibition, usual class: inhibitors. Drosophila S2 Gal4-RORgamma UAS-luciferase reporter, 20 h. hit rate 5.4% among 310,000; note: nearly all actives have a fitted effect of over 60% in size
Target sequence (P51450 whole entry, looked up, the tested form may be a part): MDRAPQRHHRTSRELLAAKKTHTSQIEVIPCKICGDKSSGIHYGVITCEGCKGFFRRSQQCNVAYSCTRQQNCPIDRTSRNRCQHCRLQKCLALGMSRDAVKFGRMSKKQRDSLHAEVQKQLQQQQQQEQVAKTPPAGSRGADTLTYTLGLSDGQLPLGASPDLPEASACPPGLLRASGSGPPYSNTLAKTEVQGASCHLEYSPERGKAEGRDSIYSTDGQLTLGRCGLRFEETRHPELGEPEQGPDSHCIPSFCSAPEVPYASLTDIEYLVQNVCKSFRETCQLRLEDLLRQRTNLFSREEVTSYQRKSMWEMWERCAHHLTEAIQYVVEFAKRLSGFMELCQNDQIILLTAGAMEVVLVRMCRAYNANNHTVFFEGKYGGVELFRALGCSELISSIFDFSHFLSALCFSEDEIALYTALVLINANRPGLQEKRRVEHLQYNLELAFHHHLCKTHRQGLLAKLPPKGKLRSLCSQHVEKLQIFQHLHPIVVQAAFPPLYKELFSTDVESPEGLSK
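A Gal4/UAS one-hybrid system in insect cells: metallothionein-promoter Gal4–ROR gamma fusion plus Photinus luciferase reporter. Copper sulfate 700 uM final, 20 hr ambient incubation, luminescent detection after 10 min with reagent.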
Luc counter: blocks Kinase-Glo luciferase, a counter-screen artifact; Kinase-Glo luciferase, ATP luminescence, 8 min; Potency, µM (highest dose often 38.3 µM), without a hit: at the highest dose activity change, negative = inhibition, hits mostly inhibitors; hit rate 0.28% among 200,000; note: nearly all actives have a fitted effect of over 60% in size
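Light output from Kinase-Glo luciferase with luciferin and 10 uM ATP in 50 mM imidazole pH 7.2, KCl, MgCl2, Tween 20, BSA; compound pin-delivered, 8-min ambient incubation, then luminescence read.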
Starred values were filed as active, the others as inactive; ? = inconclusive; · = no result given; [ ] = remark or other dose. Calls come from the whole dose curve; as a rule, active = well fitted curve in the direction sought with a large enough effect; inconclusive = small, poorly fitted or top-dose-only effect, or another doubt; inactive = no such curve, though single readings can be large; an effect the other way counts as inactive or inconclusive. % is set by controls: 0 for no effect and ±100 for the full control effect; potency is the fitted concentration of half-maximal effect.

SMILES	VP16 counter	RORgamma inh	Luc counter
O=C(Oc1ccc(C(=S)N2CCOCC2)cc1Cl)c1ccccc1F	6%	2%	·
Cc1ccccc1OCC1CO1 (stereo unspecified)	-14%	-4%	·
CC(C)C[C@H](NC(=O)[C@H](Cc1ccccc1)NC(=O)CNC(=O)[C@H](CCC(=O)O)NC(=O)[C@H](CCCNC(=N)N)NC(=O)[C@H](C)NC(=O)[C@H](C)NC(=O)[C@@H](N)CC(=O)O)C(=O)N[C@@H](CC(=O)O)C(=O)N[C@H](C(=O)N[C@@H](CC(C)C)C(=O)N[C@H](C(=O)N[C@H](C(=O)N[C@@H](CC(C)C)C(=O)N[C@@H](Cc1cnc[nH]1)C(=O)N[C@@H](CCCNC(=N)N)C(=O)N[C@@H](C)C(=O)NCC(=O)N[C@@H](C)C(=O)N[C@@H](CCCNC(=N)N)C(=O)O)C(C)C)C(C)C)[C@@H](C)O	12%	2%	·
O=C(O)c1ccc(N/N=C2/CCCc3ccccc32)cc1	0%	1%	·
C(#Cc1ccccc1)C[N+]1(CC#Cc2ccccc2)CCCCC1	6%	30%	-5%
CC(Oc1ccccc1)C(=O)Nc1nnc(C2CCCCC2)s1 (stereo unspecified)	?	-6%	-1%
COc1cc2ccccc2cc1C(=O)N1CC(C)CC(C)C1 (stereo unspecified)	-19%	-3%	·
CCCCOC(=O)c1ccc(NC(=O)c2nn(C)cc2Br)cc1	3.5µM*	37%	-1%
S=C(NCc1ccccc1)NCc1ccc(CNC(=S)NCc2ccccc2)cc1	3%	2%	-1%
CCOC(=O)Cc1csc(NC(=O)CCN2C(=O)c3cccc([N+](=O)[O-])c3C2=O)n1	-5%	8%	·
Oc1ccc(/C=N/n2c(COc3ccccc3)n[nH]c2=S)c(O)c1	-2%	-33%	·
CC(Oc1ccccc1)C(=O)N=C1SC2CS(=O)(=O)CC2N1c1ccc(F)cc1 (stereo unspecified)	-5%	2%	·
Cc1nn(C)cc1CN1CCCC(C(=O)c2ccc(-c3ccccc3)c(F)c2)C1 (stereo unspecified)	2%	29%	·
Clc1ccc(Cn2c(/C=C/c3ccco3)nc3ccccc32)cc1	?	?	-7%
Cc1nc(SCC(=O)NCc2ccco2)nc(C)c1C	-4%	7.1µM*	-3%
Cc1ccc(S(=O)(=O)CCc2nnc(NC(=O)c3ccccn3)s2)cc1	7.1µM*	?	-2%
CC(C)Cc1cc(C(=O)N2CCC(N3CCC(C(=O)NC4CC4)CC3)CC2)n[nH]1	-10%	3%	0%
COc1cc(C2C(C#N)=C(N)OC3=C2C(=O)CC(C)(C)C3)cc([N+](=O)[O-])c1O (stereo unspecified)	-3%	7%	·
COc1ccc(OC)c(-c2csc(NC(=O)Cc3ccc(F)cc3)n2)c1	-14%	-5%	·
CC1CCC/C(=C\Nc2ccc(O)cc2)C1=O (stereo unspecified)	-3%	-3%	-10%
CCOc1cc(NC(=S)NCC2CCCO2)c(OCC)cc1NC(=O)c1ccc(F)cc1 (stereo unspecified)	?	?	-5%
Cc1cc(-c2ccccc2)n(-c2cc(N/N=C/c3ccccc3O)ncn2)n1	5.6µM*	11µM*	-1%
O=c1c2ccccc2cnn1Cc1n[nH]c(=S)n1-c1ccccc1	-1%	?	-2%
Cc1cc(N/N=C/c2cccc(Cl)c2)nc(-n2nc(C)cc2C)n1	1.3µM*	0.071µM*	·
O=C(C1CCCO1)N1CCN(C(=S)Nc2ccccc2F)CC1 (stereo unspecified)	1%	1%	-2%
SMILES	VP16 counter	RORgamma inh	Luc counter
O=C(O)c1ccccc1NC(=O)c1cc(-c2ccccc2)nc2ccccc12	-8%	?	·
Cc1cc(=O)n2nc(N3CCCC3C(=O)Nc3cccc(Cl)c3C)sc2n1 (stereo unspecified)	3%	16µM*	·
S=c1[nH]nc(-c2cccnc2)n1-c1ccccc1	?	7.9µM*	0%
Fc1ccc(-n2cc(-c3ccccc3)c3c(NN4CCOCC4)ncnc32)cc1	10µM*	13µM*	-2%
O=C(Nc1sc2c(c1-c1nc3ccccc3[nH]1)CCCC2)C1CCCC1	-10%	10µM*	0%
COc1ccc(CNC(=O)CNC(C)c2ccc(F)cc2)cc1 (stereo unspecified)	-11%	-9%	·
CCOc1ccc(C(=O)Nc2nnc(NC(=S)Nc3ccccc3)s2)cc1	1.6µM*	0.35µM*	0%
COc1ccccc1/C=[N+](\[O-])C1SC(=S)N(C)C1(C)C (stereo unspecified)	0%	14%	·
COc1cc(C(=O)NC(=S)Nc2ccccc2[N+](=O)[O-])cc(OC)c1OC	?	5.6µM*	3%
CC1=Cc2ccccc2C(C#N)N1C(=O)c1ccccc1 (stereo unspecified)	13µM*	?	1%
FC(F)Oc1ccc(-c2c[n+]3c(n2-c2ccccc2)CCCCC3)cc1	-1%	9%	·
O=C(NC1CCCc2ccccc21)c1cn2ccccc2n1 (stereo unspecified)	9%	34%	4%
Cc1cc([N+](=O)[O-])ccc1N1C(=O)c2ccc(C(=O)Nc3ccccc3C(=O)O)cc2C1=O	-5%	10%	·
COc1ccc(NC(C)=O)cc1S(=O)(=O)Nc1ccc(C(=O)N2CCCC2)cc1	-16%	-17%	·
CC(C)c1ccc(N2C(=O)CC(NNC(=O)c3ccccc3Cl)C2=O)cc1 (stereo unspecified)	3.2µM*	?	·
c1cnn(-c2nc(N3CCOCC3)nc(N3CCOCC3)n2)c1	-24%	-28%	·
COc1ccc2cc(-c3ccon3)ccc2c1	14%	-18%	·
CSc1ncc(Cl)c(C(=O)Nc2nnc(SC)s2)n1	1%	0%	-1%
CCC(=O)N(C1=C(NC(C)C)C(=O)c2ccccc2C1=O)C(C)C	?	10µM*	·
COCCN(C(=S)Nc1cccc(C)c1)C(C)c1cccs1 (stereo unspecified)	?	11µM*	0%
CCC(=O)NNc1nc2c(C)cc(C)cc2s1	?	13µM*	0%
CC1(C)CC(=O)C2=C(C1)N(c1ccc(F)cc1)C(=O)NC2(C(F)(F)F)C(F)(F)F	-7%	11µM*	-4%
CCOC(=O)c1ccccc1-c1cn2cc(Cl)ccc2n1	-15%	8%	0%
O=C(Nc1ccc(NC(=O)c2sc3ccccc3c2Cl)cc1Cl)c1ccco1	?	10µM*	-5%
CCOC(OCC)c1cn(Cc2ccc(C(=O)c3ccccc3)cc2)nn1	18µM*	?	·
SMILES	VP16 counter	RORgamma inh	Luc counter
COc1ccc(Nc2nc(N)nc(CSC(=S)N3CCCCC3C)n2)cc1 (stereo unspecified)	-1%	13µM*	·
C#Cc1ccc2c(c1)C(=O)N(C)Cc1c(C(=O)OCCCOC(=O)c3ncn4c3CN(C)C(=O)c3cc(C#C)ccc3-4)ncn1-2	-6%	-13%	·
COc1ccc(NC(=O)c2nc[nH]c2C(=O)N2CCN(c3ccccc3)CC2)cc1	11µM*	5.6µM*	·
O=C(O)COc1ccc(Nc2ccccc2)cc1	3%	-19%	-1%
Cc1ccc(S(=O)(=O)CNC(=S)c2ccc3ccccc3c2)cc1	?	11µM*	1%
COc1ccc2c(c1)c(C(=O)N/N=C/c1ccc(OC)c(OC)c1)c(C)n2C	-2%	6%	-3%
CSc1cccc(NC(=S)N(CCN(C)C)C(C)c2ccncc2)c1 (stereo unspecified)	-3%	?	·
Cc1ccc(CNc2ncnc3ccc(-c4c(C)noc4C)cc23)cc1	3%	-42%	·
C=CCn1c(=O)c2ccccc2n2c(=S)[nH]nc12	-6%	-29%	·
CCN(Cc1cnn(C)c1)C(=O)c1ccc2nc(Cc3cccc(Cl)c3)oc2c1	18%	20%	·
CC1(C)Cc2c(cnn2-c2ccc(F)cc2)C(NC(=O)c2ccco2)C1 (stereo unspecified)	-8%	1%	·
Cn1c(SCC(=O)Nc2nnc(-c3ccccc3)o2)nnc1C1CC1	-19%	-44%	·
